{
  "source": "PubChem BioAssay AID720550",
  "about": "(National Center for Advancing Translational Sciences (NCATS), 2013)",
  "note": "Records with an inconclusive call do not appear. Entries that show only a call come without a potency. Calls of active or inactive are those of the source. Calls follow the shape of the dose curve; as a rule, active = well fitted curve in the direction sought with a large enough effect; inconclusive = small, poorly fitted or top-dose-only effect, or another doubt; inactive = no such curve, though single readings can be large or run the other way.",
  "data": [
    {"test": "qHTS for Inhibitors of Bloom's syndrome helicase (BLM): Thiazole Orange DNA Binding Counterscreen for SAR.", "conditions": "fluorescence; Potency: Thiazole orange DNA displacement; series mostly up to 57.1 µM", "method_in_brief": "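Compounds pintool-added to 50 nM unlabeled DNA with 100 nM thiazole orange; fluorescence (ex 480/em 530 nm) read after 15 min at room temperature. Dye displacement flags nonspecific DNA binders; inactivity is the desired outcome.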", "values": [
      {"compound": "COc1ccc(OC)c(-c2nnc(NC(=O)Nc3ccc4ccccc4c3)s2)c1", "Potency": "inactive"},
      {"compound": "O=C(Nc1ccc(-n2cncn2)c(F)c1)Nc1nnc(-c2ccncc2)s1", "Potency": "inactive"},
      {"compound": "O=C(Nc1ccc2ccccc2c1)Nc1nnc(C2CCCCC2)s1", "Potency": "inactive"},
      {"compound": "O=C(Nc1cccc(C(F)(F)F)c1)Nc1nnc(-c2ccncc2)s1", "Potency": "inactive"},
      {"compound": "O=C(Nc1ccc(Cl)c(Cl)c1)Nc1nnc(NC2CCNCC2)s1", "Potency": "inactive"},
      {"compound": "CC(=O)c1cccc(NC(=O)Nc2nnc(-c3ccncc3)s2)c1", "Potency": "inactive"},
      {"compound": "O=C(Nc1ccc2ccccc2c1)Nc1nnc(-c2ccccc2F)s1", "Potency": "inactive"},
      {"compound": "COc1ccc(NC(=O)Nc2ccc(-c3nc4ccccc4[nH]3)cc2)cc1OC", "Potency": "inactive"},
      {"compound": "CCCCCCNC(=O)Nc1nnc(-c2ccncc2)s1", "Potency": "inactive"},
      {"compound": "O=C(Nc1ccc(Br)cc1)Nc1nnc(-c2ccncc2)s1", "Potency": "inactive"},
      {"compound": "CC(C)(C)c1cccc(NC(=O)Nc2nnc(-c3ccncc3)s2)c1", "Potency": "inactive"},
      {"compound": "CC(=O)c1ccc(NC(=O)Nc2nnc(-c3ccncc3)s2)cc1", "Potency": "inactive"},
      {"compound": "N#Cc1cccc(NC(=O)Nc2nnc(-c3ccncc3)s2)c1", "Potency": "inactive"},
      {"compound": "O=C(Nc1ccc(F)c(C(F)(F)F)c1)Nc1nnc(-c2ccncc2)o1", "Potency": "inactive"},
      {"compound": "O=C(Nc1nnc(-c2ccncc2)s1)Oc1ccc2ccccc2c1", "Potency": "inactive"},
      {"compound": "O=C(Nc1ccc(N2CCOCC2)c(F)c1)Nc1nnc(-c2ccncc2)s1", "Potency": "inactive"},
      {"compound": "O=C(Nc1ccc2sccc2c1)Nc1nnc(-c2cccnc2)s1", "Potency": "inactive"},
      {"compound": "O=C(Nc1ccc(N2CCOCC2)c(C(F)(F)F)c1)Nc1nnc(-c2ccncc2)s1", "Potency": "4.08 µM (active)"},
      {"compound": "O=C(Nc1ccc(Cl)c(Cl)c1)Nc1nc(-c2ccncc2)cs1", "Potency": "inactive"},
      {"compound": "O=C(Nc1ccc2ccccc2c1)Nc1nnc(-c2ccccc2)s1", "Potency": "inactive"},
      {"compound": "N#Cc1cc(NC(=O)Nc2cccc(-c3ccncc3)n2)ccc1Cl", "Potency": "inactive"},
      {"compound": "O=C(Nc1ccc(Cl)c(Cl)c1)Nc1nnc(-c2ccncc2)o1", "Potency": "inactive"},
      {"compound": "O=C(Nc1ccc(Cl)c(Cl)c1)Nc1cccc(-c2ccncc2)n1", "Potency": "inactive"},
      {"compound": "O=C(Cc1nnc(-c2ccncc2)s1)Nc1ccc(F)c(C(F)(F)F)c1", "Potency": "inactive"},
      {"compound": "Cc1cc(NC(=O)Nc2nnc(-c3cccnc3)s2)ccc1Cl", "Potency": "inactive"},
      {"compound": "N#CN/C(=N\\c1nnc(-c2ccncc2)s1)Nc1ccc(F)c(C(F)(F)F)c1", "Potency": "inactive"},
      {"compound": "O=C(Nc1ccc2ccccc2c1)Nc1nnc(-c2ccccc2Cl)s1", "Potency": "inactive"},
      {"compound": "O=C(Nc1ccc2ccccc2c1)Nc1nnc(-c2ccc(O)cc2)s1", "Potency": "inactive"},
      {"compound": "O=C(Nc1ccc(Cl)c(C(F)(F)F)c1)Nc1nnc(-c2cccnc2)s1", "Potency": "inactive"},
      {"compound": "O=C(Nc1ccc(-n2ccnc2)c(F)c1)Nc1nnc(-c2ccncc2)s1", "Potency": "inactive"},
      {"compound": "O=C(Nc1nnc(-c2ccncc2)s1)Nc1ccc(Cl)c2ccccc12", "Potency": "inactive"},
      {"compound": "O=C(Nc1nnc(-c2ccncc2)s1)Nc1ccc(Cl)cc1F", "Potency": "inactive"},
      {"compound": "O=C(Nc1ccc(Br)c(Br)c1)Nc1nnc(-c2cccnc2)s1", "Potency": "inactive"},
      {"compound": "O=C(NCc1ccc(Cl)c(Cl)c1)Nc1nnc(-c2ccncc2)s1", "Potency": "inactive"},
      {"compound": "O=C(Nc1ccc(Cl)nc1)Nc1nnc(-c2ccncc2)s1", "Potency": "inactive"},
      {"compound": "O=C(Nc1nnc(-c2ccncc2)s1)Nc1cccc2ccccc12", "Potency": "inactive"},
      {"compound": "Cc1ccccc1-c1nnc(NC(=O)Nc2ccc3ccccc3c2)s1", "Potency": "inactive"}
    ]}
  ]
}
